Assay [1] in a line: Wnt pathway potentiators raising nuclear beta-catenin – imaging, WNT3A-conditioned medium, mouse C2C12, NPC library, primary screen (AID 1117326; in the data active = nuclear beta-catenin stimulation mostly above about 4.2%, no sharp cut-off; inactive = mostly below about 10%). Particulars: stronger effect = higher value.
Assay [2] is described as follows: stimulators of insulin release from INS-1E, primary screen, cell-based, 5 mM glucose, NPC library (AID 1117329;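 active = compound raises insulin release from rat beta cells at 5 mM glucose, no numeric limit stated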). To be noted: rat INS-1E insulin secretion, at 10 µM, stronger effect = higher value.
Assay [3] in a line: growth inhibition of GSK3B-pretreated HCT116 cells – cell-based, CellTiter-Glo, 0.2 to 20 µM (AID 1117336;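 active = compounds lowering colon cancer cell viability after pretreatment blocking the GSK3B kinase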). Particulars: HCT116 viability after GSK3B inhibitor, at 20 µM, stronger effect = higher value.
The nature of assay [4]: inhibition of endothelial tube formation, primary screen, imaging, VEGF stimulated, CD31 staining, tube area, NPC library (AID 1117340;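 active = compound that reduces growth-factor-driven endothelial tube area in a mixed cell culture, no cutoff stated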). To be noted: VEGF-stimulated ADSC/ECFC co-culture, at 10 µM, stronger effect = higher value.
Assay [5] can be described thus: GLP1 release stimulators, primary, NCI-H716, NPC library (AID 1117341). To be noted: NCI-H716 cells, at 10 µM, stronger effect = higher value.
Assay [6] is described as follows: HCT116 colon cancer cell growth inhibition, primary screen, CellTiter-Glo luminescence, NPC library (AID 1117342;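 active = compounds that lower survival of HCT116 colon cancer cells in the luminescence readout, no numeric limit stated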). To be noted: at 20 µM (top of the series). In general terms: ATP-based viability assays read luminescence as a measure of living cells.
A short description of assay [7]: reduced SW480 viability measured with CellTiter-Glo, NPC library, primary (AID 1117343;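 active = compounds that lower viability of the colon cancer cells in the luminescence readout, with no numeric limit stated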). To be noted: CellTiter-Glo luminescence; at 20 µM (top of the series).
The nature of assay [8]: NPC library primary testing for decreased DLD-1 cell viability via CellTiter-Glo (AID 1117346;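 active = compounds that lower survival of DLD-1 colon cancer cells in the luminescence readout, no cutoff given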). Particulars: DLD-1 viability, CellTiter-Glo luminescence; at 20 µM (top of the series).
Assay [9] is described as follows: blockers of polyQ-driven CASP3 activation – cell-based (AID 1583). Particulars: polyglutamine-induced caspase-3 activation, cell assay; stronger effect = higher value;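 tested at 10 µM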.
Assay [10] can be described thus: yeast 75Q aggregation reduction – 75Q-TubU reporter (AID 1593). Particulars: Yeast 75Q polyglutamine aggregation reporter.
Assay [11] can be described thus: restoration of touch response, mutant HTT neurons – whole organism, C. elegans mechanosensory neurons, N-terminal huntingtin (AID 1599). Particulars: C. elegans polyQ-huntingtin mechanosensory neurons, stronger effect = higher value.
Assay [12] in a line: blockers of cytochrome c efflux from mitochondria – biochemical, purified mitochondria (AID 1603).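 Note: mouse liver mitochondria challenged with calcium chloride; signal normalized to the plate average as 100%.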 To be noted: stronger effect = lower value.
A short description of assay [13]: polyglutamine aggregate formation blockers (AID 1604). Particulars: polyglutamine-induced protein aggregation inhibition assay; stronger effect = higher value; tested at 2.5 µM.
For assay [14], the target named is 6-phosphogluconate dehydrogenase, decarboxylating (Homo sapiens) (UniProt P52209). Put plainly: inhibition of human phosphogluconate dehydrogenase – biochemical, recombinant enzyme, NADPH absorbance, primary screen (AID 1159550;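 active = at least 20% inhibition of 6-phosphogluconate dehydrogenase activity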). To be noted: recombinant 6PGD, NADPH absorbance 341 nm; at 10 µM; stronger effect = higher value.
Assay [15] is described as follows: EMT-state selective cytotoxicity in co-culture – imaging, PC-3E GFP, TEM4-18 mCherry, primary screen (AID 1345086;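 active = compounds killing one labelled cell type while sparing the other, by normalised counts and ratio limits, not self-fluorescent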;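 for all read-outs here: cells exposed to compound for 72 h before imaging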;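 for red/green cell ratio (normalised): normalised mesenchymal count divided by normalised epithelial count so high means epithelial killing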). Particulars: PC-3E GFP / TEM4-18 mCherry co-culture, imaging cell counts, at 1 µM; for red/green cell ratio (normalised): actives lie on both sides, counts scaled to control wells, 1 = unselective.
A short description of assay [16]: MELAS cybrid and Rieske KO viability enhancers – cell-based, MELAS cybrids, Rieske KO mouse fibroblasts, CellTiter-Glo, primary screen (AID 1508586;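 active = mean z-score across replicates of 1.96 or higher in either the MELAS or the Rieske mutant cell line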;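 note: z relative to plate mean and SD of compound and empty wells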). To be noted: low glucose.
Assay [17] concerns the target NAD(+) hydrolase SARM1 (Homo sapiens) (UniProt Q6SZW1). As to the kind of experiment: blocking NAD cleavage by SARM1 SAM-TIR – cell lysate, NAD-Glo luminescence (AID 1508614;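 active = compound whose remaining NAD level is above about 45 nM, limit read from the data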;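 note: higher remaining NAD means stronger inhibition of SARM1 NADase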). Particulars: SAM-TIR HEK293T lysate NADase, at 1 µM, stronger effect = higher value.
For assay [18], the target named is Mitogen-activated protein kinase 7 (Homo sapiens) (UniProt Q13164). Put plainly: Gal4-ERK5 driven luciferase induction – cell-based, HTS, primary screen (AID 1508626;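 active = luciferase signal above three times the same-plate solvent-only control wells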;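 note: luciferase driven by Gal4-ERK5 fusion binding five Gal4 sites before minimal TATA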). Particulars: HeLa Gal4-ERK5 transactivation, 18 h, at 5 µM, stronger effect = higher value.
Assay [19] can be described thus: growth inhibition, single agents and combos, ICB984, cell-based, cisplatin or BGB combos, synergistic combos for chromothripsis tumors (AID 1671451; call rule not given here;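 note: cells exposed for 96 hours before readout; 0% = vehicle DMSO and 100% = killing by high DMSO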). To be noted: ICB984 medulloblastoma cells, drug combinations, stronger effect = higher value.
The mark [20] stands for this setting: measured here: epithelial PC-3E GFP cell survival.
The mark [21] stands for this setting: measured here: mesenchymal TEM4-18 mCherry cell survival.
[22] abbreviates: MELAS cybrid survival, CellTiter-Glo 48 h, stronger effect = higher value.
[23] abbreviates: Rieske KO mouse fibroblast survival, CellTiter-Glo 72 h.

“And” between values parts separate entries of the source, which are not always exact repeats. Equal entries are not always repeated. For some of these results: Results with a measured potency or affinity are listed apart. The source made the active and inactive calls.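 Rule for the calls, unless noted: active = compound raises GLP1 secretion from the human gut endocrine cells, with no numeric limit stated; inactive = the rest.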

Sequence of NAD(+) hydrolase SARM1 (Homo sapiens) (Q6SZW1 whole entry, looked up, the tested form may be a part): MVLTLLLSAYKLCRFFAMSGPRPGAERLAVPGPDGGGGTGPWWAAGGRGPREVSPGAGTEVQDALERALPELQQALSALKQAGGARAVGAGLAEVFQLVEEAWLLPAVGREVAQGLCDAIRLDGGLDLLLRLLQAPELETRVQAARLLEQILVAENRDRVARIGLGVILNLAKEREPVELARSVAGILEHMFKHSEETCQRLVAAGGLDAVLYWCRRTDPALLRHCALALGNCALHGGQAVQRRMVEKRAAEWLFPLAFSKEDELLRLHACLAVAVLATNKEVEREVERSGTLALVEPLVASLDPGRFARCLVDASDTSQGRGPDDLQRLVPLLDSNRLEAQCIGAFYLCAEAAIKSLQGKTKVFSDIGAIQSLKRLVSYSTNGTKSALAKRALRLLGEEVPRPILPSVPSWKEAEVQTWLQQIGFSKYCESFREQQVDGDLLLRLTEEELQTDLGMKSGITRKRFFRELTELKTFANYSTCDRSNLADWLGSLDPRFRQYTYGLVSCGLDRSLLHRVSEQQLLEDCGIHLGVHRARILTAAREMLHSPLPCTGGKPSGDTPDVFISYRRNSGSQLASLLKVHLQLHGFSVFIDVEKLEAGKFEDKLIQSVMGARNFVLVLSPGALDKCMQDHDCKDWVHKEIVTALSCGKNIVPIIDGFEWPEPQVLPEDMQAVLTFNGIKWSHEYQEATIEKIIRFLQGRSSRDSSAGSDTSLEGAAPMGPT
Sequence of 6-phosphogluconate dehydrogenase, decarboxylating (Homo sapiens) (P52209 whole entry, looked up): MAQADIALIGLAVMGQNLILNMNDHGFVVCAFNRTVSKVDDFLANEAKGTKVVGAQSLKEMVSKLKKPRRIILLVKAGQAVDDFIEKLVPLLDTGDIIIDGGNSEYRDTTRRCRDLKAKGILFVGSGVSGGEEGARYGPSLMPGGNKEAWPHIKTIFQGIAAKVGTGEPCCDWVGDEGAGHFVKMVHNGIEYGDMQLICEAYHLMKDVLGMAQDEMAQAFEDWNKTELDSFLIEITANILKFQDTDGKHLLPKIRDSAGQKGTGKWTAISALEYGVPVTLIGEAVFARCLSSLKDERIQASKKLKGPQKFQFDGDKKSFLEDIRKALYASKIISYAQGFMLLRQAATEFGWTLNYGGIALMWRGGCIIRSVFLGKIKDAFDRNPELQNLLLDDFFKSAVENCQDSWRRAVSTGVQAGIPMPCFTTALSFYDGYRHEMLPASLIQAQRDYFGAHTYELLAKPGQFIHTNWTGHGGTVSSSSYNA
Sequence of Mitogen-activated protein kinase 7 (Homo sapiens) (Q13164 whole entry, looked up, the tested form may be a part): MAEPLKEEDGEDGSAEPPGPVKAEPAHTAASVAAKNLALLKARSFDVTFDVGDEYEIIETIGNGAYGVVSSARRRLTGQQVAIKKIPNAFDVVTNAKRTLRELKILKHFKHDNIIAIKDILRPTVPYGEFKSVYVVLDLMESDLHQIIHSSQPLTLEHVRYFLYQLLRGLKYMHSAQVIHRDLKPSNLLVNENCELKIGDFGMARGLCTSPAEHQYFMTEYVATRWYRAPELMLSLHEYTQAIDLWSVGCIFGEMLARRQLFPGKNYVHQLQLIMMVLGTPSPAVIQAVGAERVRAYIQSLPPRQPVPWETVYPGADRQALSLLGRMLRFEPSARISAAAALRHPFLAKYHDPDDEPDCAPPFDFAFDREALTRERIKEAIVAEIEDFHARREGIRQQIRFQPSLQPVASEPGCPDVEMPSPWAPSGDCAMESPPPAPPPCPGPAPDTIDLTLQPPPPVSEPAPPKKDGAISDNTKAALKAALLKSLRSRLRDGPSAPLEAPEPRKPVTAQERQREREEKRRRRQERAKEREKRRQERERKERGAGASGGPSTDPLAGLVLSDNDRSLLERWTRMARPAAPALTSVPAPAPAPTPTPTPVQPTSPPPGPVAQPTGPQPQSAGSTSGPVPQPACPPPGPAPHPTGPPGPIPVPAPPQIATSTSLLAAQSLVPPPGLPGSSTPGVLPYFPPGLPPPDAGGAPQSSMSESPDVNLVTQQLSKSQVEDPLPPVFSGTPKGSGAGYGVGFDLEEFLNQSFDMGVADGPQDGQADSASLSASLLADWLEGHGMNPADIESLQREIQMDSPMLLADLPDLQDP

In the case of `Nc1ccc(S(=O)(=O)Nc2ccccc2)cc1`, the nuclear beta-catenin stimulation is 1% (inactive) in [1] (at 10 µM) and 0.9% in assay [1] (stimulation, at 2 µM). In addition, in assay [2], the insulin secretion stimulation was -2.7% (inactive). In addition, the viability decrease in [3] is -9.8% (inactive). For the same compound, the tube area decrease in assay [4] was 10.5% (inactive). In [5], the GLP1 secretion stimulation is 3.7% (inactive). The inhibition of viability in assay [6] was -1.7% (inactive). Besides, the figures for the viability decrease (inhibition) in [7] and in [8] were 5.2% (inactive) and 0.95% (inactive), respectively.
With `C/C=C/C=N/NC(=O)c1ccncc1`, the nuclear beta-catenin stimulation in assay [1] (at 10 µM) is 0.2% (inactive); in assay [1] (stimulation, at 2 µM), 0.6%. In [2], the insulin secretion stimulation is -2.2% (inactive). For the same compound, the viability decrease in assay [3] was -6.2% (inactive). Also, the tube area decrease in [4] is 6% (inactive). In [5], the GLP1 secretion stimulation is -0.1% (inactive). In [6], the inhibition of viability was 17% (inactive). Further, the viability decrease (inhibition) in [7] is 27.7% (inactive); in assay [8], -3.65% (inactive).
In the case of `CC(C)Cc1ccc(CC(=O)O)cc1`, the nuclear beta-catenin stimulation in [1] (at 10 µM) was -0.7% (inactive); in assay [1] (stimulation, at 2 µM) it was -0.2%. Besides, in assay [2], the insulin secretion stimulation is 0.2% (inactive). For the same compound, the viability decrease in assay [3] was -11.5% (inactive). Also, the tube area decrease in assay [4] is -13.7% (inactive). Besides, in assay [5], the GLP1 secretion stimulation was -1.8% (inactive). In [6], the inhibition of viability was -3.5% (inactive). The viability decrease (inhibition) in assay [7] was 4.2% (inactive); in assay [8], -8% (inactive).
For the compound `Clc1cccc(Cl)c1NC1=NCCN1`, the inhibition – broadly, the drop in the measured response relative to a control, in per cent – in [9] was 5.5%; in assay [14], 13.3% (inactive). Further, the score in assay [10] was found to be 1.4. In assay [11], this compound gave a rescue above control of 13.6. In assay [12], the cytochrome c release ratio was 1.31. In addition, in assay [13], the inhibition of aggregation is 86.9%. Moreover, the nuclear beta-catenin stimulation in assay [1] (at 10 µM) was 0.7% (inactive); in assay [1] (stimulation, at 2 µM), 0.7%. Besides, the insulin secretion stimulation in assay [2] is 1.9% (inactive). The viability decrease in [3] was -10.4% (inactive). Moreover, in [4], the tube area decrease was -5.1% (inactive). In addition, the GLP1 secretion stimulation in assay [5] is 1% (inactive). The inhibition of viability in assay [6] was -0.6% (inactive). Also, the viability decrease (inhibition) in assay [7] is -15.3% (inactive); in [8], -4.9% (inactive). The red/green cell ratio (normalised) in assay [15] is 1.14 (inactive). Moreover, the normalised cell number amounted to 1.33 in [15] (setting [20]) and 1.52 in [15] (setting [21]). In addition, the z-score was -0.353 (inactive) and 0.0276 (inactive) and 0.719 (inactive) in [16] (setting [22]); 0.516 and -0.377 and -0.412 in assay [16] (setting [23]). Besides, the remaining NAD in assay [17] was 10 nM (inactive). Also, the luciferase signal in assay [18] was 64 AU (inactive).
Regarding `CCN(CC)CCCC(C)Nc1c2ccc(Cl)cc2nc2ccc(OC)cc12` (centres undefined), the inhibition in assay [9] was -263%; in assay [14], 1.31% (inactive); in assay [19] (BGB IC20 combo, at 0.005 µM), -4.02%; in assay [19] (BGB IC40 combo, at 0.005 µM) it was 16.5%; in [19] (BGB IC40 combo, at 0.05 µM), 90.3%; in assay [19] (at 0.5 µM), -2.08% (inactive). Moreover, the inhibition is 90% in [19] (cisplatin combo, at 0.05 µM); -4.11% in assay [19] (cisplatin combo, at 0.5 µM); -21.6% in assay [19] (cisplatin combo, at 5 µM); 1.6% in [19] (measured here: 5 uM single agent, at 5 µM). This compound returned a score in assay [10] of 0.79. This compound came in with a rescue above control in assay [11] of 26.7. Also, the cytochrome c release ratio in [12] is 1.44. In addition, the inhibition of aggregation in assay [13] amounted to 77.3%. The nuclear beta-catenin stimulation in assay [1] (at 10 µM) is 3.9% (inactive); in assay [1] (stimulation, at 2 µM), 1.8%. Moreover, in assay [2], the insulin secretion stimulation was 84.6% (active). For the same compound, the viability decrease in assay [3] is 103% (active). For the same compound, in [4], the tube area decrease is 97.1% (active). Besides, the GLP1 secretion stimulation in assay [5] is 7.1% (inactive). For the same compound, in assay [6], the inhibition of viability is 102% (active). In addition, the figures for the viability decrease (inhibition) in [7] and in assay [8] were 122% (active) and 97.7% (active), respectively. The red/green cell ratio (normalised) in [15] was 1.37 (inactive). The normalised cell number in assay [15] (setting [20]) stood at 0.76; in assay [15] (setting [21]), 1.04. Besides, the z-score is 0.298 and 1.99 (active) and 1.02 in assay [16] (setting [22]); 6.25 and 5.35 and 3.32 in assay [16] (setting [23]). In [17], the remaining NAD was 10 nM (inactive). Further, in assay [18], the luciferase signal is 1610 AU (active).

Source of the values: PubChem BioAssay.
